Experimental data: PubChem BioAssay (EPA / NIEHS)
Values joined by “and” are separate entries in the source; they are usually repeats but may differ in a detail not shown here. Equal values may be shown once. Results filed as inconclusive are left out. Where a structure was tested more than once in an assay, its records may differ in their call. Active and inactive are the calls of the source. Rule for the calls: active = hit-call score of the fitted dose curve at least 0.9, where 1 is the maximum; inconclusive = response in the unintended direction; inactive = score below 0.9.

What follows are compounds tested against rat Monoamine Oxidase, MAO-B, Peripheral (MAOBP), Maob (gene 25750) (UniProt P19643) (assay: NVS_ENZ_rMAOBP: NovaScreen (NVS) Enzymatic Assay for rat Monoamine Oxidase, MAO-B, Peripheral (MAOBP) (AID 2283242)).
Chain of rat Monoamine Oxidase, MAO-B, Peripheral (MAOBP), Maob (gene 25750) (P19643 whole entry, looked up): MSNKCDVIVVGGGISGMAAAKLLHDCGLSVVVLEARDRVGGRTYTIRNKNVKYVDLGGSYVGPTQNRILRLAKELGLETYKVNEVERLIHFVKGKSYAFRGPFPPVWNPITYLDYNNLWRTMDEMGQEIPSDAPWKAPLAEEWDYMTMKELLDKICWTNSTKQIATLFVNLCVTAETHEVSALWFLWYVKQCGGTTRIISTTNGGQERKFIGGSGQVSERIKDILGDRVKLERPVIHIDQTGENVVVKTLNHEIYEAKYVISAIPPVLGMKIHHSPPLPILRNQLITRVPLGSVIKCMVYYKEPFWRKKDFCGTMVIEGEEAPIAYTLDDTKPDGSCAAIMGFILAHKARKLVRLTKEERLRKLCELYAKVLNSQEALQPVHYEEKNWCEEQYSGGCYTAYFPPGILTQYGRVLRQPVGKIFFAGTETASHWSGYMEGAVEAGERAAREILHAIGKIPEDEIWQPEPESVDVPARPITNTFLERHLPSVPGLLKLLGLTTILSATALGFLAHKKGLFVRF

| Compound | outcome | AC50 |
| --- | --- | --- |
| CN(C)C(=S)SSC(=S)N(C)C | inactive |  |
| CNC(=S)S | inactive |  |
| CCCCNC(=O)OCC#CI |  | 42.4 µM (active) |
| COC(=O)C=C(C)OP(=O)(OC)OC | inactive |  |

These compounds were tested on rat Monoamine Oxidase, MAO-A, Central (MAOAC), gene 29253 (assay: NVS_ENZ_rMAOAC: NovaScreen (NVS) Enzymatic Assay for rat Monoamine Oxidase, MAO-A, Central (MAOAC) (AID 2283243);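 note: potency refers to inhibition seen as signal drop below DMSO baseline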).
How it was run: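 Inhibition of rat brain-derived MAO-A was read by scintillation counting after 1.5 h exposure. Compounds screened first at 25 uM in duplicate, then in dose series if active.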

| Compound | AC50 | outcome |
| --- | --- | --- |
| CC1COC(Cn2cncn2)(c2ccc(Oc3ccc(Cl)cc3)cc2Cl)O1 (stereo not drawn) | 1.8 µM (active) |  |
| O=C(Nc1ccccc1)Nc1ccnc(Cl)c1 | 25 µM (active) |  |
| CC1=C(C(=O)Nc2ccccc2)SCCO1 | 17.5 µM (active) |  |
| Cc1ccc(-c2c(Cl)nc(C#N)n2S(=O)(=O)N(C)C)cc1 | 4.79 µM (active) |  |
| CCNc1nc(Cl)nc(NC(C)C)n1 | 25 µM (active) and 8.22 µM (active) | inactive |
| Fc1ccc(Oc2ccnc3cc(Cl)cc(Cl)c23)cc1 |  | inactive |
| COC(=O)c1ccccc1C(=O)OC |  | inactive |
| CON(C)C(=O)Nc1ccc(Cl)c(Cl)c1 | 20.5 µM (active) [middle of 4 runs] |  |
| Oc1ccccc1-c1ccccc1 | 25 µM (active) |  |
| COc1nc(C)nc(NC(=O)NS(=O)(=O)c2ccccc2Cl)n1 | 37.7 µM (active) | inactive |

These compounds were tested against Adenosine receptor A1 (Bos taurus) (UniProt P28190) (assay: NVS_GPCR_bAdoR_NonSelective: NovaScreen (NVS) G Protein-Coupled Receptor Assay for bovine Adenosine Receptor (AdoR), Non-selective Binding (AID 2283244)).
Chain of Adenosine receptor A1 (Bos taurus) (P28190 whole entry, looked up): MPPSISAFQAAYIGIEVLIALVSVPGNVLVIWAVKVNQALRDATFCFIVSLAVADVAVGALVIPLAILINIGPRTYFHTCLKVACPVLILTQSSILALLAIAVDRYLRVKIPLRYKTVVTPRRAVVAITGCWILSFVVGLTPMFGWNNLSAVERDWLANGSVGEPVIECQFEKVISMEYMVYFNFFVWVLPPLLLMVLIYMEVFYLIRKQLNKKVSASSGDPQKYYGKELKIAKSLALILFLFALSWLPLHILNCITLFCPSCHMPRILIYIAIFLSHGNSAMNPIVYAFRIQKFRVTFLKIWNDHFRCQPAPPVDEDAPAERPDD
How it was run: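 Bovine striatal membranes, radioligand displacement binding, 1 h after dosing, filter-based scintillation counting. Screened in duplicate at 25 uM, then concentration-response up to 50 uM; loss of specific binding relative to DMSO.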

| Compound | AC50 | outcome |
| --- | --- | --- |
| CCOC(=O)CC(SP(=S)(OC)OC)C(=O)OCC (stereo not drawn) | 9.48 µM (active) |  |
| COc1nc(NC(C)C)nc(NC(C)C)n1 | 25 µM (active) |  |
| CO/C=C(/C(=O)OC)c1ccccc1Oc1cc(Oc2ccccc2C#N)ncn1 | 19.1 µM (active) and 7.23 µM (active) |  |
| CCNc1nc(Cl)nc(NC(C)C)n1 | 8.64 µM (active) |  |
| CCCCNC(=O)OCC#CI | 11.9 µM (active) | inactive |

Each compound was assayed on bovine Histamine 1 Receptor (H1), gene 281231 (assay: NVS_GPCR_bH1: NovaScreen (NVS) G Protein-Coupled Receptor Assay for bovine Histamine 1 Receptor (H1) (AID 2283246)).
How it was run: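 Radioligand displacement on bovine cerebellar membranes, 1 h after dosing, filter-based scintillation read-out; loss of signal vs DMSO. Duplicate single-concentration screen at 25 uM, then concentration-response up to 50 uM for hits.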

| Compound | outcome |
| --- | --- |
| CNC(=S)S | inactive |
| CC(C)Oc1cc(-n2nc(C(C)(C)C)oc2=O)c(Cl)cc1Cl | inactive |
| CCNc1nc(Cl)nc(NC(C)C)n1 | inactive |

Each compound was assayed on guinea pig Leukotriene B4 Receptor (LTB4), gene 100379538 (assay: NVS_GPCR_gLTB4: NovaScreen (NVS) G Protein-Coupled Receptor Assay for guinea pig Leukotriene B4 Receptor (LTB4) (AID 2283247)).
Method: NVS_GPCR_gLTB4 is a biochemical, single-readout assay that uses extracted gene-proteins from Guinea pig spleen membranes in a tissue-based cell-free assay. Measurements were taken 2 hours after chemical dosing in a 48-well plate.NVS_GPCR_gLTB4 is one of one assay component(s) measured or calculated from the NVS_GPCR_gLTB4 assay. It is designed to make measurements of radioligand binding, a form of binding reporter, as detected with scintillation counting signals by Filter-based radiodetection technology.Data from the assay component NVS_GPCR_gLTB4 was analyzed into 1 assay endpoint. This assay endpoint, NVS_GPCR_gLTB4, was analyzed in the positive analysis fitting direction relative to DMSO as the negative control and baseline of activity. Using a type of binding reporter, loss-of-signal activity can be used to understand changes in the binding as they relate to the gene Ltb4r. Furthermore, this assay endpoint can be referred to as a primary readout, because the performed assay has only produced 1 assay endpoint. To generalize the intended target to other relatable targets, this assay endpoint is annotated to the gpcr intended target family, where the subfamily is rhodopsin-like receptor.
Binding assays used specific radioligands (tritiated, iodinated) with non-radioactive competitive displacement ligands in agonist or antagonist protocols (as indicated) and various reference compounds and inhibitors to titrate specific binding to receptors and transporters. Most enzyme assays (CYPs, kinases, phosphatases, proteases, HDACs) used recombinant protein and specific substrates (fluorescence mostly, some colorimetric and radioactive) and inhibitors, followed by a biochemical separation of substrate and product. All assays for the biochemical HTS were initially run in duplicate at a single concentration (10 uM for CYP450 assays and 25 uM for all others). […]

| Compound | outcome | AC50 |
| --- | --- | --- |
| CCCCNC(=O)n1c(NC(=O)OC)nc2ccccc21 | inactive |  |
| N#CC(CCc1ccc(Cl)cc1)(Cn1cncn1)c1ccccc1 (stereo not drawn) | inactive |  |
| Cc1ccc(-c2c(Cl)nc(C#N)n2S(=O)(=O)N(C)C)cc1 |  | 1.93 µM (active) |

Each compound was assayed against guinea pig Leukotriene D4 Receptor (LTD4), CYSLTR1 (gene 100135514) (UniProt Q2NNR5) (assay: NVS_GPCR_gLTD4: NovaScreen (NVS) G Protein-Coupled Receptor Assay for guinea pig Leukotriene D4 Receptor (LTD4) (AID 2283248)).
Chain of guinea pig Leukotriene D4 Receptor (LTD4), CYSLTR1 (gene 100135514) (Q2NNR5 whole entry, looked up): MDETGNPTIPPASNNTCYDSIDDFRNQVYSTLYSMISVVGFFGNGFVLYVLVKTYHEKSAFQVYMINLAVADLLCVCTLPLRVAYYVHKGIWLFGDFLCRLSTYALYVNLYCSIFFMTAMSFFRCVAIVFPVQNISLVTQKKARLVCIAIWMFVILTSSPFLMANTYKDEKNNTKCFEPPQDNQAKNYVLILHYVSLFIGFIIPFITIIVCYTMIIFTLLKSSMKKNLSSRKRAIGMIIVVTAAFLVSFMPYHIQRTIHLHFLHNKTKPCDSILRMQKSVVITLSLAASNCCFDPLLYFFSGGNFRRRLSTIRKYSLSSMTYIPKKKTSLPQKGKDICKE
How it was run: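 Radioligand displacement on guinea pig lung membranes, 1 h incubation, filtration and scintillation counting; DMSO as negative control. Duplicate 25 uM primary screen, then singleton concentration-response up to 50 uM.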

| Compound | outcome | AC50 |
| --- | --- | --- |
| C#CCOS(=O)OC1CCCCC1Oc1ccc(C(C)(C)C)cc1 (stereo not drawn) | inactive |  |
| C=CCC1=C(C)C(OC(=O)C2C(C=C(C)C)C2(C)C)CC1=O (stereo not drawn) | inactive |  |
| CCON=C(CC)C1=C(O)CC(c2c(C)cc(C)cc2C)CC1=O (stereo not drawn) |  | 4.89 µM (active) |
| Cc1ccc(-c2c(Cl)nc(C#N)n2S(=O)(=O)N(C)C)cc1 | inactive |  |
| CCOc1cc(Oc2ccc(C(F)(F)F)cc2Cl)ccc1[N+](=O)[O-] | inactive |  |
